CHRM1 PAM = potentiates human M1 receptor response to acetylcholine; P11229; CHO-K1 hM1, Fluo-8 calcium fluorescence, ACh EC20; 0% = ACh EC20, 100% = maximal ACh; activation, % at 3 µM; 0.088% of 360,000 active; in the data active means activation above about 19%, passing the limit was not always enough
Target sequence (P11229 whole entry, looked up): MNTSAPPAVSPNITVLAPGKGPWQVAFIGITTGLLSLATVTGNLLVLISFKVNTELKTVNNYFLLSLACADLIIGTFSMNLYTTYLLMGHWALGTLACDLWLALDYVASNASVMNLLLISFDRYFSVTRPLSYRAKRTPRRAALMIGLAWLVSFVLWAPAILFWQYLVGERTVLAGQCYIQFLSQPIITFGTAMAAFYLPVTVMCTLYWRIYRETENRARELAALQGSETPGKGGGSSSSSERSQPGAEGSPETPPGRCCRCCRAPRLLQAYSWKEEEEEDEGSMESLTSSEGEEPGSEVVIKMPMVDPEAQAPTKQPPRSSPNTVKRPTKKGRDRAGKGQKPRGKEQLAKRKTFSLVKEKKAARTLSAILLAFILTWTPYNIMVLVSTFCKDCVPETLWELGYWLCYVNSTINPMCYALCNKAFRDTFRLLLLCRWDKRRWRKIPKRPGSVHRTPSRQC
CHO-K1 Ca antag = nonselective inhibitor or artifact in parental CHO-K1 cells | inhibition, % at 3 µM | ATP-induced calcium, Fluo-8 fluorescence | AID 602250 | 0.6% of 360,000 active;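 active means inhibition above a per-plate cutoff, the plate's mean sample inhibition plus 3 SD, cut at about 24% in these data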;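 further: 0% = DMSO plus EC80 ATP and 100% = DMSO alone without ATP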
M1 antag = human CHRM1 antagonism; 1.3% of 360,000 active; P11229; CHO-K1 hM1, Fluo-8 calcium fluorescence, ACh EC80 antagonist; inhibition, % at 3 µM;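 active means percent inhibition above its own plate's cutoff, namely the mean of that plate's compound wells plus 3 SD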;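 further: peak over basal fluorescence ratio during 140 s after agonist addition; 0% = ACh EC80 plus DMSO and 100% = DMSO alone without agonist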
M1 ag parental = nonselective activator or artifact in parental CHO-K1 cells | 0.48% of 360,000 active | Fluo-8 calcium fluorescence; scaled to maximal ATP response, vehicle zero | AID 602248 | activation, % at 3 µM; in the data active means activation above about 15%;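 further: untransfected CHO-K1 host cells lacking M1 receptor as counterscreen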
M1 PAM parental = nonselective activator or artifact in parental CHO-K1 calcium assay; ATP EC20, Fluo-8 calcium fluorescence; 0% at ATP EC20, 100% at ATP max; activation, % at 3 µM; 0.02% of 360,000 active; AID 602247;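 active means activation above the run cutoff, the mean activation of all test compounds plus 3 SD, cut at about 40% in these data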;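 further: peak over basal fluorescence ratio in a 140 s read after ATP addition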
CHRM1 agonist = human M1 muscarinic receptor agonism. P11229. CHO-K1 hM1, Fluo-8 calcium fluorescence, agonist mode; 0% DMSO, 100% acetylcholine EC100. 0.33% of 360,000 active. activation, % at 3 µM;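 active means activation above the run's mean compound activation plus 3 SD, cut at about 16% in these data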;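 further: peak over basal fluorescence ratio within a 140 s kinetic read after compound addition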
Starred values were filed as active, the others as inactive. Sampled rows, rich in hits. Any-hit rate of the full collection: about 2.3%.

SMILES	CHRM1 PAM	CHO-K1 Ca antag	M1 antag	M1 ag parental	M1 PAM parental	CHRM1 agonist
CC1CSC(N(C(=O)c2ccc(S(C)(=O)=O)cc2)c2ccc(Cl)cc2)=N1 (stereo not drawn)	-1.1	-3.7	-1.6	15.8*	9.2	-0.8
CC(=O)c1ccc(NC(=O)/C(=C\c2ccc(F)cc2)NC(=O)c2ccco2)cc1	-10.4	9.7	15.4	0.2	7.5	-3.2
O=C(CSc1nncs1)Nc1ccc(Cl)cc1C(F)(F)F	-0.1	10.8	1.4	-0.4	-25.7	-0.7
O=C(c1ccc2c(c1)OCO2)C1CCCN(Cc2cccn2-c2cccnc2)C1 (stereo not drawn)	-8.1	-12.1	9.6	3.0	5.3	-5.2
CN1C(=O)/C(=C/c2ccccc2OCc2cccc(F)c2)N(C)C1=S	-21.8	-10.2	99.6*	1.0	23.4	-4.8
Cc1ccc(S(=O)(=O)Cc2ccc(C(=O)N3CCN(c4cc(C)ccc4C)CC3)o2)cc1	7.8	-2.5	-9.5	0.0	9.2	-1.2
C[N+]1(CCn2ccc3ccccc32)CCCCC1	-38.0	-13.7	42.2*	0.2	-5.9	-16.0
COc1ccc2c(c1)-c1c(sn(-c3ccc(OC)c(OC)c3)c1=S)C(C)(C)N2	-17.4	-9.6	27.1*	-0.2	18.5	-5.5
Cc1ccc2c(c1)NC(=O)C(CC(=O)O)O2 (stereo not drawn)	-3.2	26.0*	2.9	0.4	-7.9	-4.3
CC1(c2ccc3c(c2)OCCO3)NC(=O)N(CC(=O)Nc2ccccc2F)C1=O (stereo not drawn)	8.9	29.7*	-6.3	0.8	-18.9	11.8
C=C(C)CSc1nc2sc3c(c2c(=O)n1-c1ccccc1)CCN(C)C3	-24.4	-7.0	36.0*	0.5	15.3	-10.9
O=c1[nH]c2cc(Cl)c(Br)cc2o1	3.0	-3.3	-7.2	16.0*	15.1	3.6
CSCCC(NC(=O)c1ccccc1)C(=O)NNC(=O)c1csc(N2CCOCC2)n1 (stereo not drawn)	5.9	3.4	5.8	0.2	5.1	-2.4
CCN(CC(=O)Nc1ccccc1C(F)(F)F)C(=O)c1ccc2[nH]c3c(c2c1)CC(C)CC3 (stereo not drawn)	5.0	-1.5	5.6	2.0	8.1	2.0
Cc1cc(/C=C2/SC(=S)N(c3cccc(Cl)c3)C2=O)c(C)n1-c1cccnc1	-17.0	22.7	27.0*	9.4	2.6	5.2
CCN1C(=O)[C@@H]2Cc3c([nH]c4ccccc34)C(c3ccc(OC)cc3)N2C1=S (stereo partly drawn)	-30.8	-5.0	70.6*	5.8	9.0	-4.0
Cc1c(C(C)NC(=O)c2cc(COc3cccc4cnccc34)on2)cnn1C (stereo not drawn)	-7.7	5.0	7.2	15.8*	-12.2	1.5
O=C(Cn1ccccc1=S)c1ccc(Cl)c(Cl)c1	7.8	-15.8	-6.3	2.0	24.1	-6.3
CC(OC(=O)Cn1[nH]c(=O)c2ccccc2c1=O)C(=O)c1ccccc1 (stereo not drawn)	19.5	24.0*	-7.3	0.5	-30.4	6.2
COCCNC(=O)C1(C)CCCN(Cc2c(C)nn(-c3ccccc3)c2C)C1 (stereo not drawn)	2.6	-7.1	-9.6	0.7	10.2	-6.7
CCCCCOCC1CC(C/C(C)=N/NC(N)=O)(C(=O)OCC)C(=O)O1 (stereo not drawn)	-5.0	-2.8	7.0	0.2	1.2	-3.5
COC(=O)c1ccc(OC)c(CSc2nnc(COc3ccc(Cl)cc3)o2)c1	2.8	24.0*	7.0	-0.3	-6.3	-2.2
Cc1ccc2c(c1)N(C(=O)CSc1nncn1C)C(C)(C)c1ssc(=S)c1-2	-27.6	-4.5	41.5*	-0.4	10.0	-6.4
Cn1c(=O)c2[nH]c(-c3ccc(S(=O)(=O)O)cc3)nc2n(C)c1=O	-7.8	-10.5	-19.8	0.6	7.4	29.2*
Nc1cc(N)nc(SCCOc2ccccc2)n1	15.6	5.5	-26.5	0.7	2.6	3.2
SMILES	CHRM1 PAM	CHO-K1 Ca antag	M1 antag	M1 ag parental	M1 PAM parental	CHRM1 agonist
O=c1c2cc(NC(=S)NCCN3CCCCCC3)ccc2nc2n1CCCCC2	-14.7	-5.3	13.3	-0.3	-6.1	-8.5
CSc1nc(Oc2cccc(C(F)(F)F)c2)cc(C(F)(F)F)n1	8.7	-2.1	-11.3	0.0	12.1	-1.1
CC(C)NC(=O)c1ccc2c(c1)N(CC(=O)N1CCCC1)C(=O)C(C)(C)O2	8.7	-20.0	-15.3	2.5	7.7	-1.5
CCCCCc1n[nH]c2c1CCCC2	5.9	-9.1	-9.8	-0.2	18.2	-0.5
CC(=O)Oc1cccc(N2C(=O)c3ccc(C(=O)O)cc3C2=O)c1	3.7	-5.3	3.9	-0.3	12.7	-0.7
C=CCNc1nc2c(c(=O)n(C)c(=O)n2C)n1CCCCCC	-0.7	12.2	16.3	1.7	2.4	-2.9
CN(CC(=O)Nc1ccc(F)cc1)C(=O)COc1ncnc2ccccc12	-26.0	-4.6	100.6*	6.1	18.1	0.3
CC(=O)Nc1ccc(CN(C)CC2CCCN(CCc3cccc(C(F)(F)F)c3)C2)cc1 (stereo not drawn)	-28.5	-11.3	52.0*	0.2	15.0	-8.2
CN1CCN(C(=O)/C(=C/c2ccc(F)cc2)c2ccsc2)CC1	-23.7	-5.6	98.4*	0.8	9.0	-6.0
O=C(CN1C(=O)NC2(CCCC2)C1=O)OCCOc1ccc(Cl)cc1Cl	-1.5	2.1	-9.4	0.8	-19.5	-3.5
COc1ccc(NC(=S)NC(NC(=O)c2cccc(Cl)c2)C(Cl)(Cl)Cl)c([N+](=O)[O-])c1 (stereo not drawn)	-14.2	14.6	26.4	14.7	-8.4	7.8
CCOC(=O)[C@@H]1[C@H]2COc3ccccc3[C@H]2N2C(=O)N(c3ccc(C(F)(F)F)cc3)C(=O)[C@]12C	-20.5	-5.2	34.2*	5.0	4.4	-1.5
C[C@H]1CN([C@@H](C)CO)C(=O)CCCn2nncc2CO[C@@H]1CN(C)Cc1ccc(-c2ccccc2)cc1	-26.0	2.6	37.1*	5.5	3.7	-4.6
COc1ccc(N2CCN(C(=O)CC(C)S(=O)(=O)c3ccc4c(c3)NC(=O)CO4)CC2)cc1 (stereo not drawn)	-8.5	17.2	9.2	10.1	-18.5	2.7
CCC1(c2ccc(F)cc2)NC(=O)N(CC(=O)N2c3ccccc3CC2C)C1=O (stereo not drawn)	-1.1	-18.8	5.6	12.3	13.9	26.9*
Cc1ccnc(NS(=O)(=O)c2ccc(NC(=O)Cc3ccccc3)cc2)n1	0.4	25.4*	4.3	-0.3	-9.9	-3.5
N#CCCN=C(NS(=O)(=O)c1ccccc1)c1ccccc1	27.7*	-5.5	-22.7	1.2	4.7	1.0
CCCCCN(C(=O)CCC(=O)OCC(=O)Nc1cccc(CC)c1)c1c(N)n(CCCC)c(=O)[nH]c1=O	8.8	-4.5	-10.4	-0.1	6.6	0.1
CCOc1ccc(NC(=O)CSc2ncn[nH]2)cc1	3.9	-6.3	-6.5	0.9	18.8	-3.7
